Test results: ChEMBL document CHEMBL1201862, “PubChem BioAssay data set” (2004); call rule not given here

What follows are compounds tested against T1, Thyroid hormone receptor beta (Homo sapiens) (UniProt P10828) (assay: qHTS Assay for Inhibitors of the Interaction of Thyroid Hormone Receptor and Steroid Receptor Coregulator 2: Probe Summary. [Related pubchem assays (depositor defined):AID1469, AID1479, AID1567, AID1568, AID1570, AID1571, AID1573, AID2444, AID2447, AID2448, AID2449, AID2455, AID2479, AID2487, AID2490, AID2552]).
T1 sequence (whole entry): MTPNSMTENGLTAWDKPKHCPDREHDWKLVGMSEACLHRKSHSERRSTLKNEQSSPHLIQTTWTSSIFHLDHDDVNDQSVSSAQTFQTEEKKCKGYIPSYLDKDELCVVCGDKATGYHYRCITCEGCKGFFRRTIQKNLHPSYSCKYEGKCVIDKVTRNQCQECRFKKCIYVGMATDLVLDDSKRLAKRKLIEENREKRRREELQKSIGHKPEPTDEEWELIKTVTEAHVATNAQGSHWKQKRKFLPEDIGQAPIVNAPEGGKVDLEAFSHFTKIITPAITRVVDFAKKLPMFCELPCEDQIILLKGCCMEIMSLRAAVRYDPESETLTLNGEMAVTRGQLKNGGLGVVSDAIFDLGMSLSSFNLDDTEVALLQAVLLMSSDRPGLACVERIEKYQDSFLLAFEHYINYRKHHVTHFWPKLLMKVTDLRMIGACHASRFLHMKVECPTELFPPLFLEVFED
Assay type: functional

Potency, active:
CCCC1CCN(C(=O)COC(=O)c2ccc(S(C)(=O)=O)c([N+](=O)[O-])c2)CC1 3300 nM, CC1CCN(C(=O)COC(=O)c2ccc(S(C)(=O)=O)c([N+](=O)[O-])c2)CC1 9800 nM, CC(OC(=O)c1ccc(S(C)(=O)=O)c([N+](=O)[O-])c1)C(=O)NC1C2CC3CC(C2)CC1C3 (centres undefined) 1400 nM, CCC(OC(=O)c1ccc(S(C)(=O)=O)c([N+](=O)[O-])c1)C(=O)NC1C2CC3CC(C2)CC1C3 (centres undefined) 1100 nM
